These results are taken from PubChem BioAssay (NCI).

Compounds without any hit were thinned out: in the full panel of roughly 83,000, 20% have a hit.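 Activity criterion: percent growth below 10, measured after cells in 96-well plates were exposed to a single compound concentration for 48 hours.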 Values without a mark were called inactive. Active and inactive are the calls of the source.

Assay in all cases: NCI-60 one-dose screen, 48 h (100 = growth as untreated, 0 = no growth, -100 = all killed)
What all share (details): 10 µM unless noted

The subject of test [1] is DU-145 prostate.
The subject of test [2] is K-562 leukemia.
In test [3] the test system is MALME-3M melanoma.
Test [4] concerns MDA-MB-231 breast.
In test [5] the test system is RXF 393 renal.
Test [6] relates to SF-268 CNS.
Test [7] deals with SF-295 CNS.
The subject of test [8] is UACC-257 melanoma.
Test [9] has as its system M14 melanoma.

Consider `COc1ccc(C2Nc3ccccc3-n3cccc32)cc1` (stereo not given), for which the growth was 111% in test [1]; 105% in [2]; 100% in test [3]; 78.7% in test [4]; 111% in [5]; 98.7% in test [6]. For the same compound, the growth is 92.4% in [7], 98.9% in test [8] and 99.3% in test [9].
Turning to `COc1cc(NCCCCN=C(N)N)c2ncccc2c1`, the growth in test [1] is 108%; in test [2], 84.6%; in test [3], 13.6%; in test [4] it was 63.5%; in [5], 112%; in test [6] it was 30.4%. For the same compound, the growth in test [7] is 87%; in [8], 102%; in test [9], 96.5%.
Regarding `COc1cc2nc3cc([N+](=O)[O-])ccc3c(NCCCNCC(C)(C)O)c2cc1OC`, the growth in [1] is -34.3% (active); in test [2], 0.851% (active); in [3], -81.8% (active); in [4], -62.5% (active); in [5], -81.9% (active); in test [6] it was -57.4% (active). Also, the growth in test [7] was -41.2% (active); in [8], -64.2% (active); in [9], -77.3% (active).
`Cc1nn(-c2nc3ccccc3[nH]2)c2c1C(c1ccc3c(c1)OCO3)CC(=O)N2` (stereo not given): the growth in test [1] is 30.7%; in [2], -14.8% (active); in [3] it was 27.7%; in [4] it was 40.8%; in [5], 8.03% (active); in test [6], 19.3%. In addition, the figures for the growth in test [7], in test [8] and in test [9] were -36.3% (active), 69.1% and 42.5%, respectively.
As for `CC(C)(C)c1nn(-c2ccccc2)c2c1CC1(CN2Cc2ccc3c(c2)OCO3)C(=O)c2ccccc2C1=O`, the growth in test [1] was 112%; in test [2], 89.8%; in [3], 148%; in test [4], 94.6%; in [5] it was 93%; in test [6], 111%. Also, the growth was 106% in test [7], 104% in test [8] and 120% in [9].
`CCOC(=O)c1c2c(n3ccc(NC(=O)CCN4CCCCC4)cc13)C(=O)c1ncccc1C2=O`: the growth in test [1] is -93.9% (active); in [2], -48.2% (active); in [3], -71.7% (active); in [4], -72.9% (active); in test [5], 41.4%; in test [6], 36.6%. Besides, the values for the growth in [7], in test [8] and in test [9] were 35.3%, 21.2% and -77.9% (active), respectively.
As to `COc1cnc2c(c1)C(=O)c1c-2n(CCCN2CCN(C)CC2)c(=O)c2cc([N+](=O)[O-])ccc12`, the growth in test [1] was -42.5% (active); in [2], -50.8% (active); in test [3], -72.9% (active); in test [4], -72.3% (active); in test [5], 84.2%; in test [6], -60.7% (active). Further, the growth is -80.8% (active) in test [7], -37.6% (active) in [8] and -85.2% (active) in test [9].
In the case of `CCCCCCCCCC(=O)Oc1ccc(/C(=C(/C)c2ccccc2)c2ccc(OCCN3CCCC3)cc2)cc1`, the growth in [1] was 55.9%; in [2] it was -12.4% (active); in test [3], -62% (active); in test [4] it was -5.4% (active); in test [5], -32.4% (active); in test [6], 38.7%. Further, the growth in test [7] was -75.1% (active); in test [8], -51.9% (active); in test [9], -57.8% (active).
As for `Cc1nc2nc(N)nc(N)c2nc1C`, the growth in [1] was 110%; in test [2] it was 100%; in test [3] it was 99.9%; in [4] it was 94%; in test [5] it was 105%; in test [6], 98.5%. The results for the growth in [7], in [8] and in test [9] were 90.5%, 96.2% and 90.9%, respectively.
`C=C1CC[C@@H]2[C@](C)(COC(C)=O)[C@H](OC(C)=O)CC[C@@]2(C)[C@@H]1CC(Nc1ccc(S(=O)(=O)Nc2ccc(Cl)nn2)cc1)C1=CCOC1=O` (stereo not given in full): the growth in test [1] is 40.2%; in [2] it was 6.81% (active); in test [3], 55.3%; in test [4], 23.8%; in [5], -13.4% (active); in test [6] it was 43.3%. The growth in test [7] is 92.8%; in [8], 44%; in [9] it was 10.7%.
As for `O=C1c2c[n+](Cc3ccccc3)ccc2-c2nc3ccccc3c3ccnc1c23`, the growth in [1] is -89.5% (active); in test [2], -6.85% (active); in test [3], -95.7% (active); in [4], -14% (active); in test [5] it was -57.1% (active); in test [6], -1.74% (active). In addition, the values for the growth in test [7], in test [8] and in test [9] were -17.4% (active), -67.9% (active) and -68.4% (active), respectively.
For `CCOc1ccc(Nc2nc(-c3c(C)nc4ncccn34)cs2)cc1`, the growth in test [1] was 0.86% (active); in test [2], 4.04% (active); in [3], 52.8%; in test [4] it was -12.5% (active); in test [5], -1.2% (active); in [6], 28.4%. Also, the growth in test [7] is 17.1%; in test [8] it was 78.8%; in [9] it was 21.1%.
As to `COc1cc(OC)c(/C=C/S(=O)(=O)Cc2ccc(OC)c(N)n2)c(OC)c1`, the growth in test [1] is 2.86% (active); in [2], 8.04% (active); in test [3] it was 59.2%; in [4], 15.3%; in test [5], 43.8%; in [6], 39%. Besides, the growth was 6.52% (active) in [7], 47.8% in test [8] and 11.2% in [9].
On to `O=c1ccc2cc3ccccc3cc2[nH]1`, for which the growth in [1] was 100%; in test [2], 57.6%; in test [3], 112%; in [4] it was 101%; in test [5], 93.7%; in [6], 75.5%. Moreover, the growth in test [7] is 95.4%; in test [8] it was 96.5%; in test [9], 101%.
As to `Cc1ccc(S(=O)(=O)n2cc(-c3csc(-c4cn(C)c5ncccc45)n3)c3ccccc32)cc1`, the growth is 78.3% in test [1]; 26.7% in test [2]; 68.5% in test [3]; 42.6% in test [4]; 74.3% in test [5]; 74.1% in [6]. Besides, the growth was 41.9% in test [7], 70.8% in [8] and 34.2% in test [9].
